Data: PubChem BioAssay (NCATS)
Where “and” joins values, the source holds several entries; their conditions need not be identical. Identical values can stand only once. Inconclusive results are not listed. Calls of active or inactive are those of the source. For most assays here, calls follow the shape of the dose curve; as a rule, active = well fitted curve in the direction sought with a large enough effect; inconclusive = small, poorly fitted or top-dose-only effect, or another doubt; inactive = no such curve, though single readings can be large; an effect the other way counts as inactive or inconclusive.

What was measured:
[1] = Ebola virus entry assay, reporter ratio channel; AC50: Channel type: primary unless noted; outcome: Channel type: primary unless noted
[2] = High-throughput drug toxicity screening in the BPDCN cell line Gen2.2 (AID 1224824; call rule not given here); conditions: Gen2.2 BPDCN cells; at 45.8 µM (top of the series)
Procedure, shortened: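 Gen2.2 cells (500/well) in phenol red-free RPMI with 10% FBS were exposed to compounds for 48 h at 37 °C, 5% CO2. Viability was read by CellTiter-Glo luminescence and normalized to DMSO (100%) and 9.2 uM bortezomib (0%).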

[3] = High-throughput drug toxicity screening in the BPDCN cell line Cal-1 (AID 1224825; call rule not given here); conditions: Cal-1 BPDCN cell viability, qHTS; at 45.8 µM (top of the series)
Procedure, shortened: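 CellTiter-Glo luminescence after 48 h compound exposure; percent activity scaled with DMSO as 100% and bortezomib (9.2 uM final) as 0%. Cal-1 cells seeded at 500/well in RPMI, 10% FBS, no phenol red.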

[4] = qHTS assay for measurement of the activity of small molecule inhibitors on Zika virus induced Caspase-3 activity in human astrocytoma cells (AID 1224859); conditions: SNB-19 ZIKV-induced caspase-3/7, luminescence, 6 h; series mostly up to 45.7 µM;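 also: plate controls were ZIKV-infected untreated cells for no effect and uninfected cells for full effect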
Procedure, shortened: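 Luminescence read-out (Caspase-Glo 3/7, 30 min RT) of caspase activity in SNB-19 cells infected 6 h with ZIKV, 2 FFU/cell, after 1 h compound pretreatment; % inhibition from induction normalised to uninfected (0%) and infected (100%) wells.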

[5] = qHTS Screen of the MIPE 4.0 Collection Against Ewings Sarcoma (RDES) (AID 1259252); conditions: RD-ES Ewing sarcoma viability, CellTiter-Glo, 48 h; series mostly up to 45.8 µM; also: nearly all actives have a fitted effect of over 35% in size; also: potency is read from the fitted curve at half-maximal effect
Procedure, shortened: (§1)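 Viability screen: 48 h incubation at 37C, 95% humidity, 5% CO2 with serially titrated compound, followed by CellTiter-Glo readout.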

[6] = qHTS Screen of the MIPE 4.0 Collection Against Ewings Sarcoma (EW8) (AID 1259255); conditions: EW8 Ewing sarcoma viability, CellTiter-Glo, 48 h; series mostly up to 45.8 µM; also: nearly all actives have a fitted effect of over 35% in size; also: potency is read from the fitted curve at half-maximal effect;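 as to viability: 100% = DMSO-treated cells and 0% = medium-only wells without cells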
Procedure, shortened: as §1

[7] = qHTS Screen of the MIPE 4.0 Collection Against Ewings Sarcoma (TC32) (AID 1259256); conditions: TC32 Ewing sarcoma viability, CellTiter-Glo, 48 h; series mostly up to 45.8 µM; also: nearly all actives have a fitted effect of over 45% in size; also: potency is read from the fitted curve at half-maximal effect
Procedure, shortened: as §1

[8] = qHTS assay to identify small molecule inhibitors of chordoma cells - UCH-1 (AID 1259355); conditions: UCH-1 chordoma viability, CellTiter-Glo, 48 h, combination; series mostly up to 46.1 µM; also: nearly all actives have a fitted effect of over 55% in size; also: potency is read from the fitted curve at half-maximal effect
Procedure, shortened: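 Screening used approved and investigational drugs in 15-point titration against 800 seeded cells per well. A fixed combination of auranofin with camptothecin, doxorubicin, rubitecan and topotecan followed compound addition, and growth was scored by CellTiter-Glo after 48hr.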

[9] = qHTS assay to identify small molecule inhibitors of chordoma cells - UCH-2 (AID 1259356); conditions: UCH-2 chordoma viability, CellTiter-Glo ATP luminescence, 48 h; series mostly up to 46.1 µM; also: potency is read from the fitted curve at half-maximal effect
[10] = Immunotoxin (HA22) sensitization/mitigation study. Vehicle arm (PBS) (AID 1159510; call rule not given here; also: potency is read from the fitted curve at half-maximal effect); conditions: cancer cells viability with PBS vehicle (HA22 study); series mostly up to 46.1 µM
[11] = Identifying Small Molecule Inhibitors of Pancreatic Cancer Stem Cells (SN12C, Adherent) (AID 1259358); conditions: viability/growth inhibition; series mostly up to 46.1 µM;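 also: cell survival measured after 48 h of compound exposure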
Procedure, shortened: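 Monolayer and spheroid cultures are compared. Spheroids form over 14 days in stem cell medium on hydrogel-coated low-attachment plates, then are exposed to compound for 48 h before CellTiter-Glo luminescence.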

[12] = Identifying Small Molecule Inhibitors of Pancreatic Cancer Stem Cells (SN12C, Spheroid) (AID 1259360); conditions: Potency: SN12C spheroid viability; series mostly up to 46.1 µM;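 also: 100% = DMSO-treated cells and 0% = wells without cells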
Procedure, shortened: (§2)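 Luminescent ATP readout (CellTiter-Glo) quantifies surviving cells after a 48 h drug incubation. Normalization uses DMSO wells as no inhibition and media-only wells as full inhibition; bortezomib served as positive control.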

[13] = Immunotoxin (SS1P) sensitization/mitigation study. Vehicle arm (DMEM) (AID 1159513; call rule not given here; also: potency is read from the fitted curve at half-maximal effect); conditions: cell viability with vehicle (DMEM); series mostly up to 46.1 µM
[14] = Ebola virus entry cell assay, ratio channel
[15] = qHTS assay for measurement of the activity of small molecule inhibitors on Zika virus induced Caspase-3 activity in human iPSC derived neural progenitor cells (hNPCs) (AID 1224857); conditions: hNPCs ZIKV-induced caspase-3/7, Caspase-Glo luminescence, 6 h; series mostly up to 45.7 µM; also: % of control where 0% means no effect; nearly all actives have a fitted effect of over 65% in size
Procedure, shortened: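 hNPCs seeded 350 cells/well, cultured 16–20 h; compounds added 1 h before ZIKV (2 FFU/cell), 37 C 6 h. Caspase-Glo 3/7 luminescence after 30 min RT; % inhibition from induction scaled to uninfected (0%) and infected (100%) wells.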

[16] = Identifying Small Molecule Inhibitors of Pancreatic Cancer Stem Cells (A2780, Spheroid) (AID 1259357); conditions: Potency: A2780 spheroid viability; series mostly up to 46.1 µM;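 also: compound exposure lasted 48 h before the ATP luminescence read; 100% = DMSO treated cells and 0% = wells without cells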
Procedure, shortened: as §2

C[C@@H]1O[C@@H](O[C@H]2C[C@@H](O)[C@]3(CO)[C@H]4[C@H](O)C[C@]5(C)[C@@H](C6=CC(=O)OC6)CC[C@]5(O)[C@@H]4CC[C@]3(O)C2)[C@H](O)[C@H](O)[C@H]1O
AC50 [1]: 0.708 µM (active)
cell viability, % of control (lower = more cytotoxic) [2]: 26%
viability (% of control) [3]: 3.79%
outcome [4]: inactive
Potency [5]: 83.3 nM (active)
Potency [6]: 0.0372 µM (active)
Potency [7]: 0.059 µM (active)
Potency [8]: 158 nM (active) and 63.1 nM (active)
Potency [9]: 65.1 nM (active) and 51.7 nM (active)

Cn1cc(C2=C(c3cn(C4CCN(Cc5ccccn5)CC4)c4ccccc34)C(=O)NC2=O)c2ccccc21
outcome [1]: inactive
Potency [10]: 4.18 µM (active)
cell viability, % of control (lower = more cytotoxic) [2]: 265%
viability (% of control) [3]: 14.5%
outcome [4]: inactive
Potency [6]: 10.5 µM (active)
Potency [7]: 8.33 µM (active)
Potency [11]: inactive
Potency [12]: inactive

Cc1ccc(-n2nc(C(C)(C)C)cc2NC(=O)Nc2ccc(OCCN3CCOCC3)c3ccccc23)cc1
AC50 [1]: 20 µM (active)
Potency [10]: 10.5 µM (active)
Potency [13]: inactive

COc1cccc2c1C(=O)c1c(O)c3c(c(O)c1C2=O)C[C@@](O)(C(=O)CO)C[C@@H]3O[C@H]1C[C@H](N)[C@H](O)[C@H](C)O1
AC50 [1]: 14.1 µM (active)
Potency [10]: 0.0118 µM (active)
Potency [13]: 0.187 µM (active)

CO[C@]12CC[C@@]3(C[C@@H]1[C@](C)(O)C(C)(C)C)[C@@H]1Cc4ccc(O)c5c4[C@@]3(CCN1CC1CC1)[C@H]2O5
AC50 [1]: 3.16 µM (active)
outcome [14]: inactive
Potency [15]: inactive
outcome [4]: inactive

CCC(=O)O[C@H]1[C@H](O[C@@H]2[C@@H](C)[C@H](O[C@H]3C[C@@](C)(OC)[C@@H](O)[C@H](C)O3)[C@@H](C)C(=O)O[C@H](CC)[C@@](C)(O)[C@H](O)[C@@H](C)C(=O)[C@H](C)C[C@@]2(C)O)O[C@H](C)C[C@@H]1N(C)C
AC50 [1]: 11.2 µM (active)
outcome [14]: inactive

COc1ccc(C(=O)c2c(C)n(CCN3CCOCC3)c3ccccc23)cc1
AC50 [1]: 35.5 µM (active)
Potency [10]: 20.9 µM (active)
cell viability, % of control (lower = more cytotoxic) [2]: 100%
viability (% of control) [3]: 101%
Potency [15]: inactive
outcome [4]: inactive
Potency [5]: inactive
Potency [6]: inactive
Potency [7]: inactive
Potency [8]: inactive
Potency [9]: inactive
Potency [16]: inactive
Potency [11]: inactive

CC(C)C[C@H](NC(=O)[C@H](CCc1ccccc1)NC(=O)CN1CCOCC1)C(=O)N[C@@H](Cc1ccccc1)C(=O)N[C@@H](CC(C)C)C(=O)[C@@]1(C)CO1
AC50 [1]: 0.708 µM (active)
Potency [10]: 0.0015 µM (active)
Potency [13]: 0.0418 µM (active)

Cc1ccc(O)c([C@H](CCN(C(C)C)C(C)C)c2ccccc2)c1
AC50 [1]: 12.6 µM (active)
AC50 [14]: 11.2 µM (active)

C=C(C)[C@H]1Cc2c(ccc3c2O[C@@H]2COc4cc(OC)c(OC)cc4[C@@H]2C3=O)O1
AC50 [1]: 8.91 µM (active)
cell viability, % of control (lower = more cytotoxic) [2]: 45.8%
viability (% of control) [3]: 11.5%
Potency [15]: inactive
outcome [4]: inactive
Potency [5]: 2090 nM (active)
Potency [6]: 2.96 µM (active)
Potency [7]: 0.743 µM (active)
Potency [9]: inactive

CS(=O)(=O)CCNCc1ccc(-c2ccc3ncnc(Nc4ccc(OCc5cccc(F)c5)c(Cl)c4)c3c2)o1
AC50 [1]: 3.98 µM (active)
outcome [14]: inactive
Potency [10]: 20.9 µM (active)

O=C1Nc2ccc(Cl)cc2[C@@](C#CC2CC2)(C(F)(F)F)O1
AC50 [1]: 22.4 µM (active)
outcome [14]: inactive
Potency [10]: 42.9 µM (active)
Potency [13]: 48.1 µM (active)

O=C1c2c(O)ccc(O)c2C(=O)c2c(NCCNCCO)ccc(NCCNCCO)c21
AC50 [1]: 7.94 µM (active)
AC50 [14]: 5.01 µM (active)

Cc1cccc(C)c1NC(=O)CN1CCCC1=O
outcome [1]: inactive
cell viability, % of control (lower = more cytotoxic) [2]: 116%
viability (% of control) [3]: 110%
Potency [15]: inactive
outcome [4]: inactive
Potency [5]: inactive
Potency [6]: inactive

CCN(CCO)CCCC(C)Nc1ccnc2cc(Cl)ccc12 (centres undefined)
AC50 [1]: 1.41 µM (active)
AC50 [14]: 1.26 µM (active)
Potency [10]: inactive
Potency [13]: inactive

COc1cc(Nc2c(C#N)cnc3cc(OCCCN4CCN(C)CC4)c(OC)cc23)c(Cl)cc1Cl
AC50 [1]: 1.41 µM (active)
Potency [10]: 13.2 µM (active)
Potency [13]: 23.5 µM (active)

CC1(CN2CCC(n3c(=O)[nH]c4ccccc43)CC2)OCc2ccccc2-n2cccc21 (centres undefined)
AC50 [1]: 15.8 µM (active)
Potency [10]: 26.4 µM (active)

Fc1ccc(C(OCCN2CCN(CCCc3ccccc3)CC2)c2ccc(F)cc2)cc1
AC50 [1]: 2.82 µM (active)
cell viability, % of control (lower = more cytotoxic) [2]: 57.3%
viability (% of control) [3]: 3.89%
Potency [15]: inactive
outcome [4]: inactive
Potency [6]: 20.9 µM (active)
Potency [7]: 26.4 µM (active)
Potency [8]: 31.6 µM (active)

CC(CN1c2ccccc2Sc2ccccc21)N(C)C (centres undefined)
AC50 [1]: 31.6 µM (active)
AC50 [14]: 20 µM (active)

CN(C)CCCN1c2ccccc2Sc2ccc(Cl)cc21
AC50 [1]: 3.98 µM (active)
AC50 [14]: 10 µM (active)

Cc1ccc2c(c1)C1CN(C)CCC1N2 (centres undefined)
AC50 [1]: 10 µM (active)
Potency [15]: inactive
outcome [4]: inactive
Potency [8]: inactive
Potency [9]: inactive
